Compound activity as filed in PubChem.
Rows were chosen to be rich in hits. Some 1.3% of all compounds tested hit in one or more screens of this group.
AGP1-GFP MLPCN: modulators of AGP1-GFP expression in yeast TOR pathway, primary screen, cell-based, multiplex flow cytometry, S. cerevisiae, MLPCN library; GFP response vs DMSO, % at 10 µM; 3 h; GFP as percent of DMSO wells; hit rate 0.02% among 320,000;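 active means GFP response relative to DMSO above a set limit, near screen average plus 3 SD, cut at about 150% in these data; inconclusive means fewer than 70 cells counted for the yeast strain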;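 further: median GFP channel fluorescence of the gated AGP1 strain per well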
Efflux pump inh: inhibitors of Candida efflux pumps in yeast, primary screen, S. cerevisiae, Nile Red, multiplex; hit rate 0.44% among 330,000; S. cerevisiae Candida pump triplex; inhibition, % at 10 µM; AID 485275, 2010;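 active means plate passing quality check with inhibition over a set limit, or well fluorescence over plate mean plus 4 SD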;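 further: Nile Red retained in pooled yeast measured as flow cytometry median fluorescence; 0% = buffer negative control and 100% = Enniatin B positive control; higher means more Nile Red kept so more efflux inhibition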
MEP2 TOR yeast: modulators of MEP2-GFP levels in yeast, primary screen, S. cerevisiae, multiplex flow cytometry, MLPCN library. S. cerevisiae MEP2-GFP strain, 3 h; 100% = DMSO control level. GFP response vs DMSO, % at 10 µM. hit rate 0.51% among 330,000. AID 2016, 2009;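 active means GFP response versus DMSO above a set limit, roughly screen mean plus 3 SD, cut at about 180% in these data; inconclusive means fewer than 70 cells counted for a yeast strain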;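 further: median GFP fluorescence of the barcode-gated MEP2-GFP cells per well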
LAP4 TOR yeast: modulators of LAP4-GFP expression in yeast, primary screen, S. cerevisiae, multiplex flow cytometry, MLPCN library | 3 h; median GFP as percent of DMSO wells | GFP response vs DMSO, % at 10 µM | hit rate 0.34% among 320,000;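 active means GFP response vs DMSO above a set limit, about the screen mean plus 3 SD, cut at about 150% in these data; inconclusive means under 70 cell events counted for the yeast strain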
CIT2-GFP yeast: modulators of CIT2-GFP expression in yeast, primary screen, S. cerevisiae, GFP fusion, multiplex flow cytometry, MLPCN library. S. cerevisiae CIT2-GFP strain, 3 h; 100 means same as DMSO wells. GFP response vs DMSO, % at 10 µM. hit rate 0.065% among 320,000;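 active means GFP response relative to DMSO above a set limit, near the screen mean plus 3 SD, cut at about 150% in these data; inconclusive means Fewer than 70 cells measured for a yeast strain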;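 further: ratio of well median GFP fluorescence to mean of DMSO wells on the plate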
RPL19A TOR yeast: RPL19A-GFP expression modulators in yeast, primary screen, cell-based, S. cerevisiae, multiplex flow cytometry, MLPCN; S. cerevisiae RPL19A-GFP strain, 3 h; stronger effect = lower value; percent response vs DMSO, % at 10 µM; hit rate 0.3% among 330,000;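 active means percent response vs DMSO below 50%; inconclusive means fewer than 70 events counted for the yeast strain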;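 further: median channel GFP fluorescence of the barcoded RPL19A-GFP strain; ratio of sample median GFP to plate DMSO average so 100% = DMSO; lower means less RPL19A-GFP as with rapamycin TOR inhibition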
Numbers without * were called inactive; ? = inconclusive; · = not tested or not shown; [ ] = dose if it differs, or a comment.

SMILES | AGP1-GFP MLPCN | Efflux pump inh | MEP2 TOR yeast | LAP4 TOR yeast | CIT2-GFP yeast | RPL19A TOR yeast
COc1ccccc1NC(=S)N1CCC(c2nc3cc(C)c(C)cc3[nH]2)CC1 | ? | 0 | 300*[may fluoresce violet] | 98 | ? | 59
COc1ccc(C2=CC3=C(Br)C(=O)C(C)(OC(=O)c4ccc(Cl)nc4)C(=O)C3=CO2)cc1 (configuration not stated) | 6 | 0 | 84 | 59 | ? | 21*[may fluoresce violet]
CC(C)Cn1c(-c2csc(C(C)C)c2)n[nH]c1=S | 104 | 0 | 99 | 99 | 103 | 97
CC(C)CN(C(=O)Cn1ccccc1=O)C1CCS(=O)(=O)C1 (configuration not stated) | 100 | 0 | 95 | 100 | 104 | 102
Cc1cccc(N=c2c([N+](=O)[O-])nn(-c3ccc(Cl)cc3)n2O)c1 | 88 | 0 | 90 | 154* | 101 | 94
Cn1nc(C(C)(C)C)c([N+](=O)[O-])c1C(=O)N1CCOCC1 | ? | 0 | 231*[may fluoresce violet] | 70 | ? | 48*[may fluoresce violet]
CCCCNC(=O)c1cccc(S(=O)(=O)N2CC3(C)CC2CC(C)(C)C3)c1 (configuration not stated) | 101 | 0 | 100 | 100 | 89 | 104
Cc1csc2c(=O)sc(NC(=O)c3cccs3)nc12 | 22 | 0 | 596*[may fluoresce violet] | 88 | ? | 48*[may fluoresce violet]
Cc1cccc(CSCc2ccc(C(=O)NC(C)C)o2)c1 | 123 | 0 | 259* | 130 | 139 | 104
CCCc1cc(=O)n(-c2nc3ccccc3s2)[nH]1 | 93 | 0 | 90 | 159* | 92 | 91
COc1ccccc1OCC(=O)NC1CCCc2ccccc21 (configuration not stated) | 93 | 0 | 99 | 92 | 87 | 101
Cc1ccccc1NC(=O)NCCCCc1ccccc1 | 98 | -3 | 97 | 96 | 93 | 107
O=C1C(=O)c2ccc(-c3ccccc3)cc2-c2ccccc21 | 92 | 0 | 103 | 158* | 76 | 98
CCc1ccc2[nH]c(C(=O)Nc3ccc(C)c(F)c3)cc2c1 | 91 | 0 | 105 | 88 | 93 | 102
COCCNC(=O)CN(Cc1ccccc1)C(=O)CCC(=O)Nc1nccs1 | 105 | 0 | 103 | 95 | 103 | 103
O=C(CN(C(=O)CCC(=O)Nc1ccccn1)C1CCCC1)NCc1ccccc1 | 99 | 0 | 100 | 88 | 103 | 105
O=C(Oc1ccccc1)c1ccc(NC(=O)c2ccco2)cc1 | 89 | 0 | 95 | 89 | 93 | 100
CCOC(=O)c1sc(-c2ccc(C(F)(F)F)cc2)nc1O | 26 | 0 | 529*[may fluoresce violet] | 140 | ? | 88
CCC(C)(C)NC(=O)C(c1ccco1)N(C(=O)CNC(=O)c1cccs1)c1cccnc1 (configuration not stated) | 41 | 0 | 288*[may fluoresce violet] | 91 | ? | 54
COc1ccc(CCC(=O)Nc2nccs2)cc1OC | 22 | 0 | 198*[may fluoresce violet] | 94 | ? | 47*[may fluoresce violet]
CCc1ccc2c(c1)/C(=N/N(C)C(=S)NC)C(=O)N2 | 101 | 0 | 106 | 104 | 90 | 95
O=C(NCc1ccccn1)c1cc(-c2ccc(Cl)cc2)oc1C(F)(F)F | 79 | 0 | 90 | 155* | 79 | 77
COc1ccc(S(=O)(=O)N2CCCC(C(=O)NCc3cccnc3)C2)cc1OC (configuration not stated) | 111 | 0 | 99 | 100 | 101 | 96
Cc1ccc(C(=O)CCS(=O)(=O)c2ccc(F)cc2)cc1 | 107 | 0 | 96 | 102 | 121 | 97
CC(C)CC(CO)N1CCN(C(=O)c2ccc(Cl)c(Cl)c2)CCC1=O (configuration not stated) | 105 | 0 | 101 | 95 | 97 | 98
SMILES | AGP1-GFP MLPCN | Efflux pump inh | MEP2 TOR yeast | LAP4 TOR yeast | CIT2-GFP yeast | RPL19A TOR yeast
COc1ccc(CN2C(=O)c3cccnc3C2=O)cc1S(=O)(=O)N1CCOc2ccccc21 | ? | 1 | 334*[may fluoresce violet] | 110 | ? | 45*[may fluoresce violet]
COCCNC(=O)C1Cc2cc(S(=O)(=O)N3CCCC3)ccc2N1C(C)=O (configuration not stated) | 107 | 0 | 107 | 106 | 106 | 97
C=C(NC(=O)C(=C)NC(=O)c1csc(C2=NC3c4csc(n4)C4NC(=O)c5csc(n5)C([C@@](C)(O)C(C)O)NC(=O)C5CSC(=N5)/C(=C\C)NC(=O)C(C(C)O)NC(=O)c5csc(n5)[C@]3(CC2)NC(=O)C(C)NC(=O)C(=C)NC(=O)C(C)NC(=O)C(C(C)CC)NC2C=Cc3c(C(C)O)cc(nc3C2O)C(=O)OC4C)n1)C(N)=O (some centres not stated) | 81 | 1.1* | 90 | 105 | 83 | 91
O=C(Cn1cnc2c(OCc3ccccc3)ncnc21)N[C@H](CO)Cc1cc2ccccc2[nH]1 | 98 | 0 | 93 | 94 | 98 | 96
N=c1c(C(=O)NC2CCCC2)cc2c(=O)n3ccccc3nc2n1C1CCCC1 | ? | 0 | 308*[may fluoresce violet] | 107 | ? | 16*[may fluoresce violet]
COc1cc(/C=N/N(C)C)cc(Br)c1O | ? | 0 | 461*[may fluoresce violet] | 73 | ? | 40*[may fluoresce violet]
Cc1nc(NS(=O)(=O)c2ccc(Cl)s2)c2c3c(sc2n1)CCCC3 | 89 | 0 | 96 | 98 | 87 | 97
Cc1csc2c(=O)sc(NC(=O)c3ccco3)nc12 | 98 | 0 | 101 | 97 | 102 | 100
CC1CCCCN1CCNC(=O)c1ccc2c(c1)N(Cc1ccccc1F)C(=O)c1ccccc1S2=O (configuration not stated) | 95 | 0 | 90 | 85 | 96 | 98
O=C(NNC(=O)C1CCCCC1)C(=O)NC1CCCCC1 | 107 | 0 | 177* | 155* | 126 | 106
COc1ccc(Nc2nc(CN3CCOCC3)nc3sc4c(c23)CCC(C)C4)cc1OC (configuration not stated) | 95 | 0 | 100 | 96 | 97 | 100
O=C(NCc1ccc(Cl)cc1)c1noc2c1CCCCC2 | 87 | 0 | 94 | 104 | 79 | 92
CCOC(=O)C1CCN(C(=O)COc2ccc(N(C)S(=O)(=O)c3ccc(C)cc3)cc2)CC1 | 101 | 0 | 92 | 100 | 90 | 91
O=C1C(Cl)=C(N2CCCCCC2)C(=O)N1c1ccccc1Cl | 95 | 0 | 104 | 91 | 96 | 104
COc1ccccc1N(CC(=O)Nc1ccccc1C(F)(F)F)S(=O)(=O)c1cccs1 | 93 | 0 | 92 | 87 | 91 | 94
